The source made the active and inactive calls. Unless noted, calls follow the shape of the dose curve; as a rule, active = well fitted curve in the direction sought with a large enough effect in the repeat runs; inconclusive = weak or mixed curves; inactive = no such curve, though single readings can be large; an effect the other way counts as inactive or inconclusive.
Assays:
[1] = test system: thyroid hormone receptor (rat, GH3 cells); assay: qHTS assay to identify small molecule agonists of the thyroid receptor (TR) signaling pathway (AID 743066; calls by dose curve)
[2] = biological target: Estrogen receptor (Homo sapiens) (UniProt P03372); assay: qHTS assay to identify small molecule antagonists of the estrogen receptor alpha (ER-alpha) signaling pathway (AID 743069; active = well fitted curve in the direction sought with a large enough effect in the signal ratio in the repeat runs, not every such curve was filed as active; inconclusive = weak or mixed curves, or effect the other way; inactive = no such curve, though single readings can be large or run the other way; the % refers to the signal ratio)
Summary of the method: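 Estradiol-stimulated ER-alpha-UAS-bla HEK293 cells, 18 hr compound exposure at 37C. LiveBLAzer B/G substrate, 2 hr RT, fluorescence read.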

[3] = qHTS assay to identify small molecule antagonists of the estrogen receptor alpha (ER-alpha) signaling pathway - cell viability counter screen (AID 743074; calls by dose curve;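 also: HEK293 cells carrying ER-alpha-UAS-bla reporter stimulated with 17beta-estradiol; nearly all actives have a fitted effect of over 45% in size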)
[4] = biological target: Estrogen receptor (Homo sapiens) (UniProt P03372); assay: qHTS assay to identify small molecule agonists of the estrogen receptor alpha (ER-alpha) signaling pathway (AID 743075; calls by dose curve;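 also: HEK293 GripTite cells with ER-alpha and UAS-driven beta-lactamase reporter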; also: potency is read from the fitted curve at half-maximal effect)
[5] = biological target: Estrogen receptor (Homo sapiens) (UniProt P03372); assay: qHTS assay to identify small molecule agonists of the estrogen receptor alpha (ER-alpha) signaling pathway using the BG1 cell line (AID 743079); details: BG1Luc4E2 cells, ERE-luciferase agonist, 22 h; also: nearly all actives have a fitted effect of over 20% in size; also: potency is read from the fitted curve at half-maximal effect
[6] = qHTS assay to identify small molecule antagonists of the estrogen receptor alpha (ER-alpha) signaling pathway using the BG1 cell line (AID 743080; calls by dose curve;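 also: BG1 cells stimulated with 17beta-estradiol alongside compound; nearly all actives have a fitted effect of over 25% in size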; also: potency is read from the fitted curve at half-maximal effect)
Summary of the method: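 BG1-Luc-4E2 cells (endogenous full-length ER-alpha, stable 4×ERE-luciferase) were starved 5 days in phenol-red-free medium with 10% charcoal-stripped FBS, plated 24 h, then given compound plus 17beta-estradiol for 21.5 h at 37 C; ONE-Glo luminescence read after 30 min.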

[7] = qHTS assay to identify small molecule antagonists of the estrogen receptor alpha (ER-alpha) signaling pathway using the BG1 cell line - cell viability counter screen (AID 743081);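 also: compound given together with 17beta-estradiol as the ER stimulus; nearly all actives have a fitted effect of over 45% in size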
[8] = biological target: Aromatase (Homo sapiens) (UniProt P11511); assay: qHTS assay to identify aromatase inhibitors (AID 743083); also: nearly all actives have a fitted effect of over 55% in size; also: potency is read from the fitted curve at half-maximal effect
[9] = qHTS assay to identify aromatase inhibitors - cell viability counter screen (AID 743084);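 also: cells stimulated with testosterone during compound exposure; nearly all actives have a fitted effect of over 55% in size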
[10] = qHTS assay to identify small molecule antagonists of the thyroid receptor (TR) signaling pathway (AID 743065); also: nearly all actives have a fitted effect of over 55% in size
Summary of the method: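 GH3.TRE-Luc rat pituitary cells carrying two TR response elements driving luciferase were plated for 4 h, given compound plus 1 nM T3 (final), and incubated 23.5 h at 37 C. ONE-Glo luminescence measured reporter inhibition; CellTiter-Fluor fluorescence tracked cytotoxicity.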
% is scaled to controls: 0 for no effect and ±100 for the full control effect.

Estrogen receptor (Homo sapiens), sequence (P03372 whole entry, looked up): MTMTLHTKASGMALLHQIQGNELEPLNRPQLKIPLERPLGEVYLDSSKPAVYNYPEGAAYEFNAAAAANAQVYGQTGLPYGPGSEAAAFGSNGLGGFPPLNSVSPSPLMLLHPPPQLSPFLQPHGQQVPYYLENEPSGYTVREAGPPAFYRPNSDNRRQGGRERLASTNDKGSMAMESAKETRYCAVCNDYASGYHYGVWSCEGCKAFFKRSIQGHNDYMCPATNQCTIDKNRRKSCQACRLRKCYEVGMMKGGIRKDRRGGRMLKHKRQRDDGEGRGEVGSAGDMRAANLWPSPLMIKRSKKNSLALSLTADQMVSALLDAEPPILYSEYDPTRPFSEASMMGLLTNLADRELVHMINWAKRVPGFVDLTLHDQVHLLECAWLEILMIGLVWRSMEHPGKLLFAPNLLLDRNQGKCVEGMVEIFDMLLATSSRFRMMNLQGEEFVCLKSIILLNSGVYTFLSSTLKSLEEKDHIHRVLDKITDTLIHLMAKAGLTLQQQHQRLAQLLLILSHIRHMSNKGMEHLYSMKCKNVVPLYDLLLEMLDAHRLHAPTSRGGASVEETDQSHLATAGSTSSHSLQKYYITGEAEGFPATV
Aromatase (Homo sapiens), sequence (P11511 whole entry, looked up): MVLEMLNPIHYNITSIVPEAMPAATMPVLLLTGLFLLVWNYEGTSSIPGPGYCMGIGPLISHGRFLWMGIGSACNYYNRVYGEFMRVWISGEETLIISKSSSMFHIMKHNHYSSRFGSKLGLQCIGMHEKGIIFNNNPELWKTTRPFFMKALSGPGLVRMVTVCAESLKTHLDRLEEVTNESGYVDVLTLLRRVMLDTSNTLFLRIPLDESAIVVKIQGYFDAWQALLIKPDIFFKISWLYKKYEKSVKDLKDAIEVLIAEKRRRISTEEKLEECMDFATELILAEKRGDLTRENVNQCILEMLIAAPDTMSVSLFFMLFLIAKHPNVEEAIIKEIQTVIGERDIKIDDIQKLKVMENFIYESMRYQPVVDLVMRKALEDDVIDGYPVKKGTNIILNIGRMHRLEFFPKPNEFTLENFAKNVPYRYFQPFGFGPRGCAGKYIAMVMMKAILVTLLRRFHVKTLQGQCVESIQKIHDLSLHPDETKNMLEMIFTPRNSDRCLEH

CCNc1nc(Cl)nc(NC(C)(C)C)n1
inactive: Potency [1] | Potency [2] | Potency [3] | Potency [6] | Potency [7] | Potency [8] | Potency [9]
active: Potency [4] 61.6 µM [inconclusive] | Potency [5] 9.69 µM

CCSC(=O)Cl
inactive: Potency [1] | Potency [2] | Potency [3] | Potency [4] | Potency [6] | Potency [7] | Potency [8] | Potency [9]

C[N+]1(C)CCCCC1
inactive: Potency [10] | Potency [3] | Potency [7] | Potency [8] | Potency [9]

CC(=O)OCC1=C(C(=O)O)N2C(=O)[C@@H](N)[C@H]2SC1
inactive: Potency [10] | Potency [1] | Potency [3] | Potency [7] | Potency [8] | Potency [9]

CCOP(=O)(CN(CCO)CCO)OCC
inactive: Potency [1] | Potency [2] | Potency [3] | Potency [4] | activation ([5]; at 70.3 µM (top of the series)) -2.5% | Potency [6] | Potency [7] | Potency [8] | Potency [9]

COC(=O)c1ccc(CBr)cc1
active: Potency [5] 6.94 µM
inactive: Potency [1] | Potency [2] | Potency [4] | Potency [7] | Potency [8] | Potency [9]

Nc1c(Cl)c(F)nc(OCC(=O)O)c1Cl
inactive: Potency [1] | Potency [2] | Potency [3] | Potency [4] | activation ([5]; at 70.3 µM (top of the series)) -0.92% | Potency [6] | Potency [7] | Potency [8] | Potency [9]

CN(C)C(=O)Oc1cc(OC(=O)N(C)C)cc(C(O)CNC(C)(C)C)c1 (stereo unspecified)
inactive: Potency [1] | Potency [2] | Potency [3] | Potency [4] | activation ([5]; at 32.5 µM (top of the series)) -8.21% | Potency [6] | Potency [7] | Potency [8] | Potency [9]

C[C@H](CN1CCOCC1)C(C(=O)N1CCCC1)(c1ccccc1)c1ccccc1
inactive: Potency [1] | Potency [2] | Potency [4] | activation ([5]; at 95 µM (top of the series)) -2.63% | Potency [6] | Potency [8] | Potency [9]

CCOC(=O)C(Cl)Cc1cc(-n2nc(C)n(C(F)F)c2=O)c(F)cc1Cl (stereo unspecified)
inactive: Potency [1] | Potency [2] | Potency [3] | Potency [4] | Potency [6] | Potency [7] | Potency [9]
active: Potency [8] 54.5 µM

N#CN=C1SCCN1Cc1ccc(Cl)nc1
inactive: Potency [10] | Potency [1] | Potency [4] | activation ([5]; at 70.3 µM (top of the series)) -2.73% | Potency [6] | Potency [7] | Potency [8] | Potency [9]

CS(=O)(=O)c1ccc(C(=O)C2C(=O)CCCC2=O)c(Cl)c1COCC(F)(F)F
inactive: Potency [1] | Potency [2] | Potency [3] | Potency [4] | activation ([5]; at 70.3 µM (top of the series)) 14.7% | Potency [6] | Potency [7] | Potency [8] | Potency [9]

COP(=O)(O)OC
inactive: Potency [1] | Potency [3] | Potency [4] | activation ([5]; at 95 µM (top of the series)) -8.98% | Potency [6] | Potency [7] | Potency [8] | Potency [9]

C=C1CC[C@@]2(O)[C@H]3Cc4ccc(O)c5c4[C@@]2(CCN3CC2CC2)[C@H]1O5
inactive: Potency [3] | Potency [7] | Potency [8] | Potency [9]

O=C(Cl)OCc1ccccc1
inactive: Potency [3] | Potency [4] | activation ([5]; at 95 µM (top of the series)) -4.92% | Potency [6] | Potency [7] | Potency [8] | Potency [9]

CCc1cc(OC)c(C[C@H](C)N)cc1OC
inactive: Potency [1] | Potency [3] | Potency [8] | Potency [9]

ClCCCCCCCl
inactive: Potency [1] | Potency [3] | Potency [7] | Potency [8] | Potency [9]

CON(C)C(=O)Nc1ccc(Br)c(Cl)c1
inactive: Potency [1] | Potency [3] | Potency [7] | Potency [8] | Potency [9]

Cc1ccc2cc(C)ccc2c1
inactive: Potency [1] | Potency [3] | Potency [7] | Potency [8] | Potency [9]

C=CC=O
inactive: Potency [3] | Potency [7] | Potency [8] | Potency [9]

CCCCCCCCBr
inactive: Potency [3] | Potency [7] | Potency [8] | Potency [9]

O=C(NC(=O)c1c(F)cccc1F)Nc1cc(Cl)c(F)c(Cl)c1F
inactive: Potency [2] | Potency [3] | Potency [4] | activation ([5]; at 70.3 µM (top of the series)) 11.8% | Potency [6] | Potency [7] | Potency [8] | Potency [9]

Oc1ccc2c3c1O[C@H]1[C@@H](O)C=C[C@H]4[C@@H](C2)NCC[C@@]341
inactive: Potency [1] | Potency [3] | Potency [8] | Potency [9]

Clc1cc2c(cc1Cl)Oc1cc(Cl)c(Cl)cc1O2
active: Potency [6] 0.7 nM
inactive: activation [1] -1.12% [at 0.329 µM] | activity, negative = cytotoxicity [3] 14.4% [at 0.274 µM] | activation [4] -4.62% [at 0.274 µM] | activation ([5]; at 0.341 µM (top of the series)) -0.247% | activity change, negative = cytotoxicity [7] -0.0382% [at 0.341 µM] | activity change, negative = cytotoxicity [9] 1.38% [at 0.342 µM]

CC(C)(N)Cc1ccc(Cl)cc1
inactive: Potency [1] | Potency [3] | Potency [4] | activation ([5]; at 70.3 µM (top of the series)) 0.193% | Potency [6] | Potency [7] | Potency [8] | Potency [9]

CC1N=C(N)OC1c1ccccc1 (stereo unspecified)
inactive: Potency [1] | Potency [4] | activation ([5]; at 70.3 µM (top of the series)) 10.7% | Potency [6] | Potency [8] | Potency [9]

CCOC(=O)C(SP(=S)(OC)OC)c1ccccc1 (stereo unspecified)
inactive: Potency [1] | Potency [3] | Potency [7] | Potency [8] | Potency [9]

CCN[C@H](C)Cc1cccc(C(F)(F)F)c1
inactive: Potency [1] | Potency [3] | Potency [4] | activation ([5]; at 70.3 µM (top of the series)) -8.58% | Potency [6] | Potency [7] | Potency [8] | Potency [9]

Reference: PubChem BioAssay (Tox21)
